Compounds with a hit are over-represented: about 21% of the library has one in this group of screens.
DRD3 agonist – activates the human D3 dopamine receptor. P35462. D3R DiscoveRx beta-arrestin cells, luminescence, 90 min. max activation, %. 0.58% of 410,000 active. AID 652048; in the data active = max activation above about 30%; also: 0% is about no effect
Target sequence (P35462 whole entry, looked up): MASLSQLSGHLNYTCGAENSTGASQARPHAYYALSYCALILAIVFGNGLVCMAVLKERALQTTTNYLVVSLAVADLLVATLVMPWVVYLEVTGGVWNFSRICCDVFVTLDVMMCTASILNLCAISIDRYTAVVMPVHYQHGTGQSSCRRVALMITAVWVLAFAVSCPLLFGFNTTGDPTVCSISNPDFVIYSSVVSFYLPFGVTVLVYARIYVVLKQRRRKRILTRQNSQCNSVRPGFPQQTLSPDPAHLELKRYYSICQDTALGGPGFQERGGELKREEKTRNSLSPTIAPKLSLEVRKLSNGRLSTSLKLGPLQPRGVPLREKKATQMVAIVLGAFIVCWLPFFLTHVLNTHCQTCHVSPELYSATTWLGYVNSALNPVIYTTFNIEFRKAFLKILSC
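Agonist-mode cell screen: cells plated at 1500/well and incubated overnight at 37 °C, then exposed to library compounds for 90 min at 37 °C. Detection reagent was added for 30–60 min at room temperature, and luminescence was read.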
D3 antag – blocks the human D3 dopamine receptor. P35462. D3R cells, DiscoveRx beta-arrestin luminescence, antagonist mode; hits give low values. max response, negative = inhibition, %. 2.5% of 360,000 active. AID 652054; in the data active = max response below about -50%; inconclusive = no clear call, values can overlap the other calls; also: % is scaled to controls: 0 for no effect and ±100 for the full control effect
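Cells plated overnight at 1500 cells/well, then exposed to library compounds with dopamine controls for 90 minutes at 37 degrees C. DiscoveRx reagent added for 30–60 minutes at room temperature; luminescence read, quantitative HTS format.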
TDP1 cell CPT – DT40-hTDP1 cell growth loss with CPT. chicken DT40 Tdp1-/-;hTDP1 cells + 20 nM CPT, ATP luminescence, 48 h. Potency, µM (titrated, usually from 46.2 µM), inactives show at the highest dose activity change, negative = growth inhibition, actives largely listed as inhibitors. 12% of 420,000 active. AID 686979; also: potency is read from the fitted curve at half-maximal effect; % is scaled to controls: 0 for no effect and ±100 for the full control effect; nearly all actives have a fitted effect of over 55% in size
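Chicken DT40 Tdp1-/- cells complemented with human TDP1, 400 cells/well, exposed to compounds plus 20 nM camptothecin for at least 48 h at 37 C; viability read as ATP content by CellTiter-Glo luminescence.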
ClpP mod – qHTS Assay for Activators of ClpP; purified B. subtilis ClpP, FRET peptide cleavage, 20 min; Potency, µM (series often up to 57.5 µM), inactives show at the top dose activity change, negative = active; 1.9% of 340,000 active; active = well fitted falling curve with a large enough effect; inconclusive = small, poorly fitted or top-dose-only effect; inactive = no such curve, though single readings can be large or run the other way; also: potency is read from the fitted curve at half-maximal effect; the source files actives as falling curves though it sought activators and does not explain the sign; nearly all actives have a fitted effect of over 65% in size
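Purified B. subtilis ClpP, 10 microg/mL final in Tris/HCl pH8 with KCl, BSA, glycerol and Tween-20, cleaved an Abz/nitrotyrosine-quenched decapeptide. Fluorescence (ex 320, em 430) was read at 0 and 20 min at room temperature. Delta was normalized to 5.8 microM ADEP and DMSO/no-enzyme controls.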
TDP1 cell noCPT – qHTS for Inhibitors of human tyrosyl-DNA phosphodiesterase 1 (TDP1): qHTS in cells in absence of CPT; Potency, µM (doses to about 46.2 µM), for the others: top-dose activity change, negative = growth inhibition, most hits filed as inhibitors; 15% of 420,000 active; DT40 Tdp1-/- hTDP1 cells, no CPT, ATP luminescence, 48 h; also: potency is read from the fitted curve at half-maximal effect; % is scaled to controls: 0 for no effect and ±100 for the full control effect; nearly all actives have a fitted effect of over 55% in size
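Readout: luminescence from CellTiter-Glo after 30 min in the dark at RT. Cells: DT40 Tdp1-/- with stable hTDP1, 400/well. Exposure: compounds alone, ≥48 hr, 37 °C.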
IL1B secr inh – inhibitors of inflammasome signaling (IL-1 beta secretion); THP-1 LPS/ATP IL-1B secretion, AlphaLISA, 16 h; hits give low values; activity change, % at 57.5 µM; 4.7% of 360,000 active; AID 743279; in the data active = activity change below about -50%; inconclusive = mostly about -30% to -49%; also: % is scaled to controls: 0 for no effect and ±100 for the full control effect
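Secreted IL-1B measured by AlphaLISA bead assay after 16 h compound exposure of THP-1 cells; compounds (final up to 57.5 uM) added 1 h before LPS (250 ng/mL) and ATP (1.25 mM) stimulation; lower signal means less secretion.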
An asterisk follows results filed as active; ? = inconclusive; / = no result given. Unless noted, calls follow the shape of the dose curve; as a rule, active = well fitted inhibition curve with a large enough effect; inconclusive = small, poorly fitted or top-dose-only effect; inactive = flat fitted curve, though single readings scatter.

SMILES	DRD3 agonist	D3 antag	TDP1 cell CPT	ClpP mod	TDP1 cell noCPT	IL1B secr inh
CCCCNC(=O)C1(C)CCN1Cc1cccc2c(OC)cc(C(=O)OCC)cc12 (stereo not drawn)	13	45	?	-11%	13µM*	?
CN1/C(=C\C(=O)C[n+]2ccc(C(=O)c3ccccc3)cc2)C(C)(C)c2ccccc21	-4	0	0.82µM*	0%	1.2µM*	-19
O=C(c1cccc(F)c1)N1CCC2(CC1)CCN(C(c1ccccc1)c1ccccc1)CC2	/	/	15µM*	/	23µM*	/
CC(Oc1ccccc1)C(=O)N1CCC2(CC1)CC(=O)c1ccccc1O2 (stereo not drawn)	-4	-16	?	25µM*	?	-4
CCCCn1c(=O)c2oc3ccccc3c2n(Cc2ccc(OC)cc2)c1=O	-15	/	?	?	?	/
Cc1ccc(-c2cnc(C(O)c3ccc(Cl)c(Cl)c3)[nH]2)cc1 (stereo not drawn)	-10	-25	?	3%	15µM*	-4
N#CCCn1c2ccccc2c2nc3ccccc3nc21	-4	-52*	?	-17%	9.2µM*	-91*
O=C(c1csnn1)N1CCC2(CCCN(Cc3ccccc3)C2)CC1	/	/	-12%	/	3%	/
CC(C)C[C@@H](CN1CCC[C@@H]1CN1C(=S)NC[C@@H]1Cc1ccc(O)cc1)N1C[C@H](Cc2ccc(O)cc2)N(CCc2ccccc2)C1=S	-8	-3	?	-5%	21µM*	-59*
O=[N+]([O-])/C=C/c1cc2ccccc2[nH]1	1	21	21µM*	2%	18µM*	-4
COc1cc(-c2noc(C)c2C#CC2(N)CCCCC2)cc(OC)c1OC	-11	4	?	-6%	?	-13
CCC(C)(C)n1nnnc1C(c1ccc(C)cc1)N1CCN(Cc2ccc3c(c2)OCO3)CC1 (stereo not drawn)	2	-70*	1%	3%	?	-53*
CCOC(=O)C1=C(C)N(C[C@@H]2CC[C@@H](Cc3ccc(-c4ccccc4)cc3)O2)C(=O)NC1C1CC1 (stereo partly drawn)	15	61	?	-3%	21µM*	11
O=C(CCNc1cccc(C(F)(F)F)c1)c1ccco1	2	-18	21µM*	1%	16µM*	-3
O=C(/C=C/c1c(Cl)nc2ccccn12)N1CCN(c2ccccc2F)CC1	-4	-18	-19%	/	23µM*	-21
CCC(C(=O)NCCCN1CCN(CCCNC(=O)C(CC)c2ccccc2)CC1)c1ccccc1 (stereo not drawn)	-3	3	-18%	0%	?	-4
CCSc1nc(-c2ccccc2)nc2c1CCCC2	12	1	?	/	?	13
CCOC(=O)C1=C(C)N=c2sc(=Cc3cc(Cl)c(OCC(=O)O)c(Cl)c3)c(=O)n2C1c1cccc(OC)c1 (stereo not drawn)	-4	0	16µM*	1%	?	-18
CCOc1ccc(CNC(=O)Cc2ccc(NC(=O)N3CCCCc4ccccc43)cc2)cc1OC	6	/	?	2%	?	/
CCCC(c1nnnn1C(C)(C)C)N1CCN(c2ccccc2)CC1 (stereo not drawn)	4	3	6%	/	?	2
CC(C)C(=O)Nc1nnc(S(=O)(=O)N(C)c2ccc(Cl)cc2)s1	5	-3	-3%	1%	-17%	-11
Cc1c(C(=O)NCc2ccccc2Cl)sc2nc[nH]c(=O)c12	-7	/	-24%	40µM*	-26%	/
COc1ccc(NC(=O)C2(C)CCN2C(=O)Cc2ccccc2)cc1OC (stereo not drawn)	7	23	?	0%	?	4

Screening data (PubChem)
